In PubChem BioAssay (Tox21) one finds Potency data, which are given here for 40 compounds.

The structures appear in SMILES notation. Inconclusive results are not listed. A call without a number means that no potency is given here. The source made the active and inactive calls. Calls come from the whole dose curve; as a rule, active = well fitted cell-killing curve with a large enough effect in the repeat runs; inconclusive = weak or mixed curves, or effect the other way; inactive = flat fitted curve, though single readings scatter.
Potency is the fitted concentration of half-maximal effect.

A short description of this experiment: cAMP Responsive Elements (CRE) small molecule antagonists, cell-based qHTS assay: qHTS cell viability counter screen (AID 2060913). Note: nearly all actives have a fitted effect of over 40% in size. Particulars: CRE-bla HEK293T viability, CellTiter-Glo luminescence, 5 h; series mostly up to 92.4 µM. The method in brief: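 CRE-bla HEK293T cells were seeded in assay medium with 10% dialyzed FBS, incubated 18 hrs at 37 C, then exposed to compounds plus 0.25 uM final NKH477 for 3 hrs. Viability was read by CellTiter-Glo luminescence after 30 min, in the same wells.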
In the case of `O=C/C=C/c1ccco1`, the Potency result was “inactive”.
As for `C[C@@H]1O[C@@H](O[C@@H]2C=C3CC[C@@H]4[C@H](CC[C@]5(C)[C@@H](c6ccc(=O)oc6)CC[C@]45O)[C@@]3(C)CC2)[C@H](O)[C@H](O)[C@H]1O`, the Potency was 0.0188 µM (active).
As for `COc1ccc([N+](=O)[O-])cc1O`, the Potency entry was “inactive”.
Turning to `CO/C=C(/C(=O)OC)c1ccccc1Oc1cc(Oc2ccccc2C#N)ncn1`, the Potency was 65.2 µM (active).
The same measure for `C=CCO`: “inactive”; for `C#C[C@]1(O)CC[C@H]2[C@@H]3CCC4=CC(=O)CCC4=C3C=C[C@@]21CC`: “inactive”.
For `CC(=O)[O-].CC(=O)[O-].[Co+2]`, the Potency result is “inactive”.
With `NC(=S)C(N)=S` the entry was “inactive”.
With `CCCCOC(=O)COC(=O)c1ccccc1C(=O)OCCCC` the entry was “inactive”; with `CS(=O)(=O)c1cc(C(F)(F)F)ccc1C(=O)c1cnoc1C1CC1`, “inactive”; with `CCCCCCOC(=O)c1ccccc1C(=O)OCCCCCC`, “inactive”.
Take `O=C(Cl)OCc1ccccc1`: the Potency result is “inactive”.
Consider `O=C(NCO)NCO`, for which the Potency result is “inactive”.
As to `Cc1ccc2c(C)cccc2c1`, the Potency result was “inactive”.
The same measure for `O=C(O)C(Cl)Br` (stereo not given): “inactive”; for `Cc1cc(C)c(C2=C(OC(=O)CC(C)(C)C)C3(CCCC3)OC2=O)c(C)c1`: “inactive”.
Turning to `O=C(O)CF`, the Potency result was “inactive”.
Turning to `CCN(CC)CCN1C(=O)CN=C(c2ccccc2F)c2cc(Cl)ccc21`, the Potency entry was “inactive”.
As for `Oc1cc(Cl)c(Cl)c(Cl)c1`, the Potency is 51.7 µM (active).
For `CCSC(C)CC1CC(=O)C(/C(CC)=N/OC/C=C/Cl)=C(O)C1` (stereo not given), the Potency entry was “inactive”.
With `[Cl][Sn]([c]1ccccc1)([c]1ccccc1)[c]1ccccc1` the figure was 2.59 µM (active); with `Cc1ccccc1OP(=O)(Oc1ccccc1C)Oc1ccccc1C`, “inactive”.
In the case of `COc1ccc2c(c1OC)C(=O)O[C@@H]2[C@H]1c2cc3c(cc2CCN1C)OCO3`, the Potency result is “inactive”.
With `O=c1c2ccccc2c(=O)c2c1cc(Cl)c1[nH]c3c([nH]c12)c(Cl)cc1c(=O)c2ccccc2c(=O)c13` the entry was “inactive”; with `C[As+](C)(C)CC(=O)[O-]`, “inactive”.
Take `CCCC(C)(COC(N)=O)COC(=O)NC(C)C` (stereo not given): the Potency entry is “inactive”.
Consider `Cn1sc(Cl)cc1=O`, for which the Potency result was “inactive”.
Regarding `CN=CNc1ccc(C)cc1C`, the Potency entry was “inactive”.
As to `CCNS(=O)(=O)C(F)(F)C(F)(F)C(F)(F)C(F)(F)C(F)(F)C(F)(F)C(F)(F)C(F)(F)F`, the Potency result was “inactive”.
With `CC(=O)C(Cl)Cl` the entry was “inactive”; with `CCOC(=O)c1ncn2c1CN(C)C(=O)c1c(I)cccc1-2`, “inactive”; with `CC(=O)O[C@H]1CC[C@@]2(C)C(=CC[C@@H]3[C@@H]2CC[C@]2(C)C(=O)CC[C@@H]32)C1`, “inactive”.
With `CC(C)[C@@H](Nc1ccc(C(F)(F)F)cc1Cl)C(=O)OC(C#N)c1cccc(Oc2ccccc2)c1` (stereo not given in full) the entry was “inactive”; with `O=S(=O)(c1ccc(Cl)cc1)c1ccc(Cl)cc1`, “inactive”.
As for `CCOP(=O)(NC(C)C)Oc1ccc(SC)c(C)c1` (stereo not given), the Potency result was “inactive”.
With `COP(=S)(OC)Oc1cc(Cl)c(I)cc1Cl` the entry was “inactive”; with `CC(Cc1ccc(C(C)(C)C)cc1)CN1C[C@@H](C)O[C@@H](C)C1` (stereo not given in full), “inactive”.
For `Nc1n[nH]c(N)n1`, the Potency result is “inactive”.
For `O=C1c2ccccc2C(=O)C1C(=O)C(c1ccccc1)c1ccccc1`, the Potency result is “inactive”.
Turning to `[Hg+2].[I-].[I-]`, the Potency is 54.5 µM (active).
